RECQ1 inh-1: inhibitors of human RECQ1 DNA helicase; 240,000 compounds, 0.54% hits; Potency, µM (top dose mostly 57.3 µM), for inactives: at the top dose activity, negative = inhibition, actives largely listed as inhibitors; RECQ1 DNA unwinding, red fluorescence kinetic read;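 note: potency is the fitted concentration of half-maximal effect; plate controls were vehicle for no effect and no enzyme for full effect; nearly all actives have a fitted effect of over 30% in size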
Target sequence (P46063 whole entry, looked up): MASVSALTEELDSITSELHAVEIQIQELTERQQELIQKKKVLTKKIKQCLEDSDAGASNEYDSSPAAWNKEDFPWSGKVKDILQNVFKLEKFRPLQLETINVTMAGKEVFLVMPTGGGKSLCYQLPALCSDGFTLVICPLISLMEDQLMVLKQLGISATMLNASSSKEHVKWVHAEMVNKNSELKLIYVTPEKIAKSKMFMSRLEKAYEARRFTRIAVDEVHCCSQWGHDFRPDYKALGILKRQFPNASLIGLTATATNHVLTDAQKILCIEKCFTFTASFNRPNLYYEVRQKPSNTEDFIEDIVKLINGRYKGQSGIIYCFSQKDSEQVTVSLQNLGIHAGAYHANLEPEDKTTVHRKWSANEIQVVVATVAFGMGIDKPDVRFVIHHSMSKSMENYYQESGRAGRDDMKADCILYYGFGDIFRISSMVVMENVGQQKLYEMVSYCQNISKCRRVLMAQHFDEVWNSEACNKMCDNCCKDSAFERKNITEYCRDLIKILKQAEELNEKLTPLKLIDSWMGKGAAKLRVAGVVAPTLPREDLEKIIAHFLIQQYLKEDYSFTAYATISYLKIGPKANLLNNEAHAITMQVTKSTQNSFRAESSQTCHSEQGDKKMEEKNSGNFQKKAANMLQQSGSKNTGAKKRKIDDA
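RECQ1T1 50 nM; forked duplex (20 bp + 30-nt ss tails) 200 nM, ATP 2 mM final; pH 8.0, 2 mM MgCl2, 2.5 ug/ml poly(dI-dC); 15 min compound preincubation; discontinuous kinetic read over 2 h at RT.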
APE1 inh-1: blocks human APE1 abasic DNA cleavage; P27695; recombinant APE1, TAMRA/BHQ-2 abasic DNA cleavage fluorescence; Potency, µM (doses to about 65.8 µM), without a hit: at the highest dose activity change, negative = inhibition, actives largely listed as inhibitors; 350,000 compounds, 0.35% hits; AID 2517;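 note: potency is the fitted concentration of half-maximal effect; plate controls were vehicle for no effect and reference inhibitor for full effect; nearly all actives have a fitted effect of over 55% in size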
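APE1 at 0.75 nM preincubated 15 min at room temperature with compound. Reaction then started with 50 nM double-stranded THF-abasic substrate labelled with TAMRA/BHQ-2, and 525/598 nm fluorescence read kinetically. Activity taken as third-minus-first read difference, normalized to DMSO and NSC13755 controls.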
FEN1 inh-1: inhibitors of human flap endonuclease 1; Recombinant FEN1 flap cleavage, fluorescence, 15 min; 390,000 compounds, 0.35% hits; Potency, µM (top dose mostly 114 µM), without a hit: at the top dose activity change, negative = inhibition, usual class: inhibitors; note: potency is the fitted concentration of half-maximal effect; % is set by controls: 0 for no effect and ±100 for the full control effect; nearly all actives have a fitted effect of over 65% in size
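Recombinant FEN1 (10 nM) was preincubated with pin-transferred compounds for 15 min at room temperature, then flap DNA substrate (50 nM final) was added. Plates were read at 0 and 15 min, and normalized concentration–response data were fitted to a four-parameter Hill equation.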
PI5P4Ka inh: inhibitors of human PI5P4K alpha | max response, % | 330,000 compounds, 1.2% hits | AID 652105 | P48426 | PI5P4Kalpha enzyme, ADP-Glo luminescence, 60 min; hits give low values; active = max response of -50% or lower; inconclusive = between -30% and -50%; inactive = -30% or higher; note: value at the top dose of about 77 µM; % is set by controls: 0 for no effect and ±100 for the full control effect
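ADP-Glo luminescence end-point after a 60 min room-temperature kinase reaction. PI5P4Kalpha and substrate in HEPES pH 7.4 buffer with EGTA, 0.1% CHAPS and 5% DMSO; ATP at 5 microM final.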
BLM helicase inh: Bloom syndrome helicase (human) inhibition. 350,000 compounds, 0.2% hits. recombinant BLM DNA unwinding, fluorescence dequenching. Potency, µM (titrated, usually from 56.1 µM), inactives show at the top dose activity change, negative = inhibition, hits mostly inhibitors;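 note: potency is the fitted concentration of half-maximal effect; plate controls were vehicle for no effect and no enzyme for full effect; nearly all actives have a fitted effect of over 35% in size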
GCN5L2 inh-1: blocks human GCN5L2 histone acetyltransferase | 390,000 compounds, 0.21% hits | Q92830 | Potency, µM (doses to about 58.9 µM), without a hit: at the top dose activity change, negative = inhibition, hits mostly inhibitors | AID 504327 | GCN5L2 HAT assay, ThioGlo1 CoA-SH fluorescence; note: potency is the fitted concentration of half-maximal effect; % is set by controls: 0 for no effect and ±100 for the full control effect
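ThioGlo1-coupled HAT assay: 20nM GCN5L2, 70uM acetyl-CoA, 75uM H3(1-25) peptide, pH 7.5. Fluorescence read at 340/540nm at start and after 20 min at room temperature.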
APE1 dye cs: DNA dye displacement counter-screen activity; shares compounds with APE1 inh-1; DNA fluorescent dye displacement counterscreen, fluorescence; Potency, µM (titrated, usually from 28.5 µM), without a hit: at the top dose activity change, negative = inhibition, hits mostly inhibitors; 480 compounds, 7% hits; AID 2564;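 note: loss of thiazole orange fluorescence as the dye is displaced from duplex DNA; potency is the fitted concentration of half-maximal effect; 0% = ThO with dsDNA and no compound and -100% = ThO without dsDNA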
EndoIV counter: blocks E. coli endonuclease IV DNA cleavage | shares compounds with APE1 inh-1 | E. coli Endo IV, fluorogenic AP-site DNA cleavage | AID 2565 | 560 compounds, 4% hits | Potency, µM (highest dose often 27.1 µM), for inactives: top-dose activity change, negative = inhibition, actives largely listed as inhibitors;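 note: potency is the fitted concentration of half-maximal effect; plate controls were uninhibited enzyme wells for no effect and no enzyme buffer wells for full effect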
APE1 inh-2: APE1 (human) endonuclease inhibition, confirmation | shares compounds with APE1 inh-1 | purified APE1, fluorogenic abasic-site DNA cleavage | Potency, µM (doses to about 57.1 µM), inactives show at the top dose activity change, negative = inhibition, actives largely listed as inhibitors | 750 compounds, 44% hits | AID 2572; note: potency is the fitted concentration of half-maximal effect; % is set by controls: 0 for no effect and ±100 for the full control effect; nearly all actives have a fitted effect of over 30% in size
APE1 FP: displaces DNA from human APE1 in FP assay; shares compounds with APE1 inh-1; APE1 binding to TAMRA-labelled double-stranded DNA, fluorescence polarization displacement; Potency, µM (doses to about 28.5 µM), for inactives: top-dose activity, negative = inhibition, hits mostly inhibitors; 480 compounds, 7% hits; AID 2573; note: potency is the fitted concentration of half-maximal effect; % is set by controls: 0 for no effect and ±100 for the full control effect
RECQ1 inh-2: blocks human RECQ1 DNA unwinding | shares compounds with RECQ1 inh-1 | recombinant RECQ1 DNA unwinding, red fluorescence | Potency, µM (highest dose often 119 µM), for inactives: at the highest dose activity, negative = inhibition, usual class: inhibitors | 1,100 compounds, 15% hits | AID 504841; note: potency is the fitted concentration of half-maximal effect; % is set by controls: 0 for no effect and ±100 for the full control effect; nearly all actives have a fitted effect of over 50% in size
GCN5L2 inh-2: human KAT2A HAT inhibition, hit confirmation; shares compounds with GCN5L2 inh-1; GCN5L2 HAT, ThioGlo1 CoA fluorescence, 20 min; Potency, µM, most hits filed as inhibitors; 140 compounds, 70% hits
FEN1 inh-2: confirmation of human FEN1 inhibitors. 880 compounds, 79% hits. Potency, µM, hits mostly inhibitors. shares compounds with FEN1 inh-1. FEN1 flap cleavage, TAMRA/BHQ2 fluorogenic DNA substrate; note: potency is the fitted concentration of half-maximal effect; nearly all actives have a fitted effect of over 60% in size
Starred values were filed as active, the others as inactive; i = inactive; ? = inconclusive; . = not tested or not shown; [ ] = dose if it differs, or a comment. In the library only some 1.5% were active in any assay of this set; here they are far more common. Unless noted, calls come from the whole dose curve; as a rule, active = well fitted curve in the direction sought with a large enough effect; inconclusive = small, poorly fitted or top-dose-only effect, or another doubt; inactive = no such curve, though single readings can be large; an effect the other way counts as inactive or inconclusive.

SMILES	RECQ1 inh-1	APE1 inh-1	FEN1 inh-1	PI5P4Ka inh	BLM helicase inh	GCN5L2 inh-1	APE1 dye cs	EndoIV counter	APE1 inh-2	APE1 FP	FEN1 inh-2	others
Nc1nc(N)c2cc(Sc3ccc(Cl)cc3)ccc2n1	.	.	.	-15.2	.	.	.	.	.	.	.
Cc1cc(NC(=O)Cc2cccs2)no1	25.1µM*	28.2µM*	56.2µM*	.	?	-14.1%	?	?	7.94µM*	-84.7%	?	RECQ1 inh-2=?
CC(C)(C)n1ncc2c(=O)n(Cc3ccc(Cl)cc3F)cnc21	.	-2.7%	-16.1%	.	.	.	.	.	.	.	.
COc1ccccc1/C=c1\sc2nc(-c3ccco3)nn2c1=O	?	?	50.1µM*	-69.2*	-29.1%	?	-7.1%	-0.6%	5.01µM*	?	?	RECQ1 inh-2=?
CCNc1ccc2noc3c2c1C(=O)c1ccccc1-3	3.55µM*	3.16µM*	50.1µM*	.	25.1µM*	-8.2%	i	12.6µM*	14.1µM*	0.794µM*	84.9*
CC(=O)C[n+]1cccc(Br)c1	.	.	-4.6%	.	.	.	.	.	.	.	.
O=C1c2cccc3c(Cl)ccc(c23)C(=O)N1O	-4.9%	?	0.501µM*	.	-0.7%	-0.6%	-5.0%	-2.1%	-18.5%[24.4 µM]	-102.4%	1.07*
Cc1ccccc1NC(=O)CN1C(=O)S/C(=C\c2cccn2-c2cccc(C(=O)O)c2)C1=O	?	?	?	-4.4	-12.7%	-4.3%	.	.	?	.	.
C=CCn1c(COc2cccc(C)c2)nnc1SCC(=O)NC(=O)NCc1ccco1	-20.2%	?	-14.8%	.	-29.5%	-25.2%	-6.9%	0.3%	?	-22.5%	.
CCN(CC)CCNc1ccc(CO)c2sc3ccccc3c(=O)c12	-1.1%	?	31.6µM*	6.7	82.8%	-3.5%	7.94µM*	-13.9%[57.1 µM]	15.8µM*	-56.1%[57.1 µM]	33.8*
COc1ccc(C2/C=C\CN(CC(C)C)C(Cc3ccccc3)C(=O)N2Cc2ccc(F)cc2)cc1 (stereo not drawn)	i	-3.2%	-0.3%	.	-7.8%	.	.	.	.	.	.
O=C(N/N=C/c1c[nH]c2ccccc12)c1ccccc1Cl	.	34.6%	-4.8%	-2.4	-2.3%	-4.2%	.	.	.	.	.
CCCCC/C=C\C=C\[C@@H](O)CCCCCCCC(=O)O	-1.8%	19.7%	.	.	3.6%	.	.	.	.	.	.
O=C(O)c1cccc(-c2ccc(/C=c3/sc4nc5ccccc5n4c3=O)o2)c1	?	10µM*	12.6µM*	?	28.3%	-15.6%	6.31µM*	8.1%	5.01µM*	7.94µM*	75.7*
COc1ccc2cc(-c3cc(C(=O)O)c4ccccc4n3)ccc2c1	-1.1%	-0.2%	-1.1%	-18.2	5.9%	?	.	.	.	.	.	GCN5L2 inh-2=?
CO[C@H]1C[C@H](O[C@H]2[C@H](C)[C@@H](O[C@@H]3O[C@H](C)C[C@H](N(C)C)[C@H]3O)[C@@H](C)C[C@]3(CO3)C(=O)[C@H](C)[C@@H](O)[C@@H](C)[C@@H](C)OC(=O)[C@@H]2C)O[C@@H](C)[C@@H]1O	.	-1.0%[21 µM]	.	.	.	.	.	.	.	.	.
O=C(Nc1ccc2nc(-c3ccco3)c(-c3ccco3)nc2c1)NC1CC1	10µM*	7.08µM*	50.1µM*	-74.6*	6.31µM*	8.91µM*	?	0.4%	7.94µM*	?	.	GCN5L2 inh-2=20.4*
O=C(O)c1ccc(N2C(=O)c3cccc4c(C(=O)O)ccc(c34)C2=O)cc1	?	12.6µM*	50.1µM*	?	-8.2%	-14.4%	-4.0%	5.4%	?	-95.2%	21.3*	RECQ1 inh-2=?
CC(=O)O[C@H]1CC2(C)[C@@H](C[C@@H](O)[C@H]3[C@@]4(C)CC[C@@H](O)[C@@H](C)[C@@H]4CC[C@@]32C)C1=C(CCC=C(C)C)C(=O)O (stereo partly drawn)	-4.4%	-6.9%	?	.	.	-4.3%	.	-8.5%[57.1 µM]	-25.4%	.	.
C/C=C(\C)C(=O)N1CC2(CC(c3cccc(NC(=O)COc4ccc(Cl)cc4)c3)=NO2)C[C@@H]1C(N)=O (stereo partly drawn)	i	-6.5%	0.0%	2.5	-1.1%	-9.7%	.	.	.	.	.
COCCN=c1scc(-c2ccco2)n1/N=C/c1ccc(O)c(O)c1O	8.91µM*	8.91µM*	35.5µM*	-85.3*	10µM*	20µM*	11.2µM*	21.7%	4.47µM*	14.1µM*	?
CC1=C(C#N)c2nc(N)c(C#N)c(C)c2/C1=C\c1ccc(-c2ccccc2C(=O)O)o1	11.2µM*	25.1µM*	39.8µM*	-72.2*	-8.9%	?	11.2µM*	15.0%	14.1µM*	12.6µM*	47.8*
CC(=O)NC1CCCC1C#N (stereo not drawn)	.	.	-4.7%	.	.	.	.	.	.	.	.
Cc1cccc(C)c1NC(=O)CSc1nnc(-c2ccco2)c(-c2ccco2)n1	14.1µM*	15.8µM*	79.4µM*	-69.1*	6.5%	12.6µM*	?	-1.7%	3.55µM*	-23.4%	.	GCN5L2 inh-2=?
Nc1ccc2c(c1Cl)C(=O)c1ccc(N)c(Cl)c1C2=O	?	8.91µM*	?	-2.1	14.1µM*	?	6.31µM*	?	14.1µM*	?	?	RECQ1 inh-2=?
Cc1nc2c(=O)n(-c3ccc(F)c(Cl)c3)nc(C)c2s1	i	-1.6%	8.3%	-5.0	-7.7%	-3.1%	.	.	.	.	.
